These results are taken from paper PMC5540273 (PLoS ONE, 2017).

Some test systems named below: GRK1; GRK4; GRK7; GSK3A; GSK3B; HCK; HIPK1; HIPK2; HIPK3; HIPK4; HPK1; HUNK; ICK; IGF1R.
Conditions in all cases: concentration: 1 μM, replicates: in singlicate; n = 1
The test system of another assay is T1, GRK2.
T1 construct: gene ADRBK1

The subject of the next assay is T2, GRK3.
T2 construct: gene ADRBK2

The next assay concerns T3, HASPIN.
T3 construct: gene GSG2

The subject of a further assay is T4, IKK-alpha.
T4 construct: gene CHUK

A further assay concerns T5, IKK-beta.
T5 construct: gene IKBKB

The test system of a further assay is T6, IKK-epsilon.
T6 construct: gene IKBKE

SMILES strings stand for the structures.
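Also: KINOMEscan kinase panel screen.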

Consider `Cl.c1ccc(Cn2ccc3cc(Nc4ncnc5ccccc45)ccc32)cc1` [GW275568], for which the “%Inh” value in the assay on GRK1 was determined as 9%; with GRK2, 0%; in the assay on GRK3, 0%; with GRK4, 0%; with GRK7, 0%; in the assay on GSK3A, 11%. For the same compound, the “%Inh” value with GSK3B is recorded as 7%; in the assay on HASPIN, 1%; with HCK, 0%; in the assay on HIPK1 it was 3%; with HIPK2 it was 0%; in the assay on HIPK3, 9%. Moreover, the “%Inh” value is on record as 0% in the assay with HIPK4; 31% with HPK1; 3% in the assay on HUNK; 0% in the assay with ICK; 0% with IGF1R; 0% in the assay with IKK-alpha. Also, the “%Inh” value in the assay on IKK-beta worked out at 0%; in the assay on IKK-epsilon it was 24%.

On to `Cl.Cn1ccc(-c2cccc(Nc3ccnc4cc(-c5nccs5)ccc34)c2)n1` [GW525701], for which the “%Inh” value with GRK1 is listed as 1%; in the assay on GRK2 it was 0%; in the assay with GRK3 it was 64%; in the assay with GRK4, 0%; in the assay on GRK7, 0%; in the assay on GSK3A it was 0%. The “%Inh” value in the assay on GSK3B was 12%; with HASPIN, 8%; in the assay on HCK, 0%; in the assay on HIPK1, 0%; in the assay with HIPK2, 0%; with HIPK3, 0%. In addition, the “%Inh” value is given as 0% with HIPK4; 34% in the assay on HPK1; 22% in the assay on HUNK; 11% in the assay on ICK; 21% in the assay on IGF1R; 30% with IKK-alpha. For the same compound, the “%Inh” value came out at 11% in the assay with IKK-beta and 31% with IKK-epsilon.

Turning to `Clc1ccc(-c2cc(-c3c[nH]nc3-c3ccccn3)ccn2)cc1` [GW681251], the “%Inh” value in the assay with GRK1 was 43%; with GRK2, 0%; with GRK3 it was 11%; with GRK4, 0%; in the assay with GRK7, 0%; in the assay with GSK3A it was 7%. The “%Inh” value in the assay with GSK3B came out at 32%; with HASPIN, 0%; with HCK, 0%; with HIPK1, 7%; with HIPK2, 0%; in the assay with HIPK3 it was 19%. Also, the “%Inh” value was determined as 0% with HIPK4; 24% in the assay on HPK1; 6% in the assay with HUNK; 0% with ICK; 4% in the assay on IGF1R; 0% in the assay on IKK-alpha. Moreover, the entries for the “%Inh” value in the assay with IKK-beta and in the assay on IKK-epsilon were 28% and 3%, respectively.

`Cl.Fc1ccccc1COc1ccc(Nc2ncnc3ccc(-c4nnc(C(F)(F)F)o4)cc23)cc1Cl` [GW424170]: the “%Inh” value in the assay on GRK1 is 0%; in the assay on GRK2 it was 0%; in the assay on GRK3, 0%; in the assay on GRK4 it was 0%; with GRK7, 0%; with GSK3A it was 17%. Further, the “%Inh” value worked out at 0% in the assay with GSK3B; 0% with HASPIN; 0% in the assay with HCK; 1% in the assay with HIPK1; 0% in the assay with HIPK2; 0% in the assay with HIPK3. Also, the “%Inh” value is 0% in the assay with HIPK4; 20% with HPK1; 3% in the assay on HUNK; 0% in the assay with ICK; 11% in the assay on IGF1R; 0% in the assay with IKK-alpha. The “%Inh” value in the assay on IKK-beta and in the assay with IKK-epsilon was 0% in each case.

Take `COc1ccc(-c2oc3ncnc(N)c3c2-c2ccc(OC)cc2)cc1` [SB-589132]: the “%Inh” value in the assay on GRK1 amounted to 0%; with GRK2, 0%; in the assay on GRK3, 70%; with GRK4 it was 9%; in the assay with GRK7 it was 0%; in the assay with GSK3A, 15%. The “%Inh” value amounted to 0% with GSK3B; 64% in the assay with HASPIN; 14% with HCK; 0% in the assay with HIPK1; 25% with HIPK2; 3% in the assay on HIPK3. Moreover, the “%Inh” value turned out to be 0% with HIPK4; 40% in the assay with HPK1; 8% in the assay with HUNK; 0% with ICK; 0% with IGF1R; 49% with IKK-alpha. For the same compound, the “%Inh” value in the assay on IKK-beta was found to be 4%; in the assay on IKK-epsilon it was 6%.

Regarding `O=c1cc(N2CCOCC2)nc2n(Cc3cccc(Cl)c3)ccn12` [GSK2296823], the “%Inh” value in the assay with GRK1 is on record as 15%; with GRK2, 0%; with GRK3, 12%; with GRK4 it was 47%; with GRK7 it was 0%; with GSK3A, 28%. Besides, the “%Inh” value in the assay on GSK3B is 7%; in the assay with HASPIN, 0%; in the assay with HCK it was 0%; with HIPK1, 12%; in the assay with HIPK2, 0%; in the assay with HIPK3, 18%. Also, the “%Inh” value with HIPK4 came to 0%; in the assay with HPK1 it was 37%; in the assay with HUNK it was 0%; in the assay on ICK, 19%; in the assay on IGF1R it was 1%; in the assay on IKK-alpha it was 3%. In addition, the “%Inh” value is reported as 17% in the assay on IKK-beta and 35% with IKK-epsilon.

For `Nc1nc(-c2ccc3c(N)n[nH]c3c2)cc(N2CCCCC2)n1` [GSK2228768], the “%Inh” value in the assay on GRK1 is 0%; in the assay with GRK2, 0%; in the assay on GRK3 it was 30%; in the assay with GRK4 it was 0%; with GRK7, 0%; in the assay on GSK3A it was 0%. The “%Inh” value in the assay on GSK3B, in the assay with HASPIN, in the assay on HCK, in the assay with HIPK1, in the assay on HIPK2 and with HIPK3 was 0% throughout. In addition, the “%Inh” value stood at 0% in the assay with HIPK4; 32% with HPK1; 0% in the assay on HUNK; 0% in the assay with ICK; 0% with IGF1R; 0% in the assay with IKK-alpha. Moreover, the “%Inh” value in the assay on IKK-beta stood at 0%; in the assay on IKK-epsilon, 29%.

For `CCc1nc(-c2cccc(N(C)S(=O)(=O)c3ccccc3)c2)c(-c2ccnc(Nc3ccc(N4CCN(C(C)=O)CC4)nc3)n2)s1` [GSK1645895], the “%Inh” value in the assay with GRK1 is listed as 0%; in the assay on GRK2, 0%; in the assay with GRK3 it was 0%; in the assay with GRK4, 0%; in the assay on GRK7 it was 0%; in the assay with GSK3A, 11%. Moreover, the “%Inh” value in the assay on GSK3B was 20%; in the assay on HASPIN it was 0%; in the assay with HCK, 0%; in the assay on HIPK1 it was 1%; with HIPK2, 0%; in the assay on HIPK3 it was 17%. For the same compound, the “%Inh” value in the assay with HIPK4 is recorded as 0%; in the assay with HPK1, 35%; with HUNK it was 0%; in the assay on ICK, 13%; with IGF1R it was 0%; in the assay with IKK-alpha, 0%. The “%Inh” value with IKK-beta was determined as 1%; in the assay with IKK-epsilon it was 39%.

In the case of `O=C(Nc1ccccc1F)NC1CCN(c2ccnc(Nc3ccc(F)cc3)n2)C1` (centres unmarked) [GSK1379722], the “%Inh” value in the assay with GRK1 amounted to 0%; with GRK2 it was 0%; with GRK3 it was 57%; in the assay on GRK4 it was 0%; in the assay with GRK7 it was 0%; in the assay on GSK3A it was 0%. Also, the “%Inh” value with GSK3B was 8%; in the assay with HASPIN, 0%; with HCK, 0%; in the assay with HIPK1 it was 0%; in the assay with HIPK2 it was 0%; in the assay with HIPK3, 10%. Besides, the “%Inh” value turned out to be 0% in the assay with HIPK4; 42% in the assay on HPK1; 24% in the assay with HUNK; 100% in the assay on ICK; 100% with IGF1R; 24% with IKK-alpha. Further, the figures for the “%Inh” value in the assay with IKK-beta and in the assay with IKK-epsilon were 23% and 0%, respectively.

With `CNc1nccc(-c2c(-c3ccc(F)cc3)ncn2CCCN2CCOCC2)n1` [SB-222516], the “%Inh” value in the assay with GRK1 amounted to 22%; in the assay with GRK2, 0%; with GRK3 it was 23%; with GRK4 it was 0%; in the assay with GRK7 it was 0%; in the assay on GSK3A it was 0%. For the same compound, the “%Inh” value stood at 14% in the assay on GSK3B; 8% with HASPIN; 0% with HCK; 0% in the assay on HIPK1; 0% in the assay with HIPK2; 0% in the assay on HIPK3. The “%Inh” value was found to be 0% in the assay on HIPK4; 0% in the assay with HPK1; 39% in the assay with HUNK; 37% in the assay with ICK; 2% in the assay with IGF1R; 0% in the assay on IKK-alpha. For the same compound, the “%Inh” value with IKK-beta and in the assay on IKK-epsilon was 0% each time.
